Laboratory results as given in PubChem BioAssay (NCATS).
Results filed as inconclusive are left out. Calls of active or inactive are those of the source. Unless noted, calls come from the whole dose curve; as a rule, active = well fitted curve in the direction sought with a large enough effect; inconclusive = small, poorly fitted or top-dose-only effect, or another doubt; inactive = no such curve, though single readings can be large; an effect the other way counts as inactive or inconclusive.

What was measured:
[1] = biological target: Thyroid hormone receptor beta (Homo sapiens) (UniProt P10828); assay: qHTS assay for small molecule agonists of thyroid hormone receptor beta signaling (AID 588545; calls by dose curve; note: potency is the fitted concentration of half-maximal effect;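 for activation: 0% = DMSO only and 100% = 10 nM T3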)
Chain of Thyroid hormone receptor beta (Homo sapiens) (P10828 whole entry, looked up): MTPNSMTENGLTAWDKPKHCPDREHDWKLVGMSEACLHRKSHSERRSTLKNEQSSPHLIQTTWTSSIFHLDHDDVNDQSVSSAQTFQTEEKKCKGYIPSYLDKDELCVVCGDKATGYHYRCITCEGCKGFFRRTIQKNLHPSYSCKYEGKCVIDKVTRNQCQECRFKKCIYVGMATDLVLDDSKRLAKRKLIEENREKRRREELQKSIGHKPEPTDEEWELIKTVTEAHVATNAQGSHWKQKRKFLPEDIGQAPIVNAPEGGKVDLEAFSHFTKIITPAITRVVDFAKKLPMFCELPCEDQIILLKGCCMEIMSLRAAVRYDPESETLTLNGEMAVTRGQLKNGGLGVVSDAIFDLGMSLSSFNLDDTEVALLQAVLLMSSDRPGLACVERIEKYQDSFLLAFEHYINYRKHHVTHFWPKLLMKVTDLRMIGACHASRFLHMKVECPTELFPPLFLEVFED
How it was run: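 TR-UAS-bla-GripTite HEK 293 cells in medium with 2% charcoal/dextran FBS, 0.1 mM NEAA and 1 mM sodium pyruvate were treated with titrated compounds for 18 hrs at 37 C. Beta-lactamase reporter was read with CCF4 dye (ex 405, em 460/530 nm); EC50 from Hill fits.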

[2] = qHTS assay for small molecule agonists of the antioxidant response element (ARE) signaling pathway (AID 651741; active = well fitted activation curve with a large enough effect in the signal ratio; the % refers to the signal ratio; note: potency is the fitted concentration of half-maximal effect; for activation: % of control where 0% means no effect)
How it was run: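 Beta-lactamase reporter under ARE control in HepG2 cells, 2,000 per well, was induced by 16 h compound treatment at 37 C. Read-out was fluorescence from LiveBLAzer B/G FRET substrate after 2 h at room temperature.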

[3] = qHTS assay for small molecule activators of the p53 signaling pathway (AID 651743; active = well fitted activation curve with a large enough effect in the signal ratio, not every such curve was filed as active; the % refers to the signal ratio; note: potency is the fitted concentration of half-maximal effect; for activation: series mostly up to about 92 µM; % of control where 0% means no effect); settings: HCT-116 p53RE-bla, beta-lactamase FRET ratio, 16 h; activation: stronger effect = higher value
How it was run: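 After 16 hours compound treatment at 37 C, HCT-116 cells stably expressing p53RE-driven beta-lactamase were loaded with LiveBLAzer B/G FRET substrate for 2 hours at room temperature. Fluorescence intensity served as the p53 activation read-out.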

[4] = qHTS assay for small molecule activators of the nuclear factor-kappa B (NF-kB) signaling pathway (AID 651749; active = well fitted activation curve with a large enough effect in the signal ratio; the % refers to the signal ratio; note: potency is the fitted concentration of half-maximal effect; for activation: series mostly up to about 77 µM; % of control where 0% means no effect); settings: NF-kB-bla ME-180 cells, beta-lactamase FRET ratio, 16 h; activation: stronger effect = higher value
How it was run: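 Activation measured after 16 hr compound treatment at 37C, 5% CO2, of 2,000 ME-180 cells/well stably expressing an NF-kB response element–driven beta-lactamase reporter, via FRET-disruption fluorescence.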

[5] = qHTS assay for environmental chemicals that activate the Aryl hydrocarbon Receptor (AhR) signaling pathway (AID 651777); settings: 1A2-DRE human hepatoma cells, luciferase, 24 h; activation: stronger effect = higher value; note: % of control where 0% means no effect; nearly all actives have a fitted effect of over 15% in size
How it was run: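 Luminescence (One-Glo, 30 min, room temperature) reports AhR-driven luciferase in stably transfected human hepatoma cells bearing DRE and CYP1A2 promoter. Cells (1,200/well) were treated with compound for 24 hr at 37 C in qHTS format.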

[6] = biological target: Peroxisome proliferator-activated receptor alpha (Homo sapiens) (UniProt Q07869); assay: qHTS assay for small molecule agonists of the peroxisome proliferator-activated receptor alpha (PPARalpha) signaling pathway (AID 651778); settings: PathHunter PPARalpha complementation, chemiluminescence, 6 h; max response: stronger effect = higher value; note: % of control where 0% means no effect
Chain of Peroxisome proliferator-activated receptor alpha (Homo sapiens) (Q07869 whole entry, looked up): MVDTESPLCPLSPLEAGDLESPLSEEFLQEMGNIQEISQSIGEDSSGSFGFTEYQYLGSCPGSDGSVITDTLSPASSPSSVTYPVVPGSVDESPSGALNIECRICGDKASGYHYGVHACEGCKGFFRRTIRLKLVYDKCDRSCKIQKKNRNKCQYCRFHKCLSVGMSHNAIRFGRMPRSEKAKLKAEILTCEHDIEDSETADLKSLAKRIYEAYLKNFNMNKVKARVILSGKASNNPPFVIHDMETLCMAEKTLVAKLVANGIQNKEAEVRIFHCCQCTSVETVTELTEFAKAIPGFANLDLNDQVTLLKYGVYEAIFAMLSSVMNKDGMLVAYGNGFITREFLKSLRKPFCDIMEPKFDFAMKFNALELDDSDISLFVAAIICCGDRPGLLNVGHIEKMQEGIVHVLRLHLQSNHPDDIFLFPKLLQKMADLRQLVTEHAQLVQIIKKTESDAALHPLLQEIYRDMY
How it was run: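 Chemiluminescence from complemented enzyme reported PPARalpha activation in cells after 6 hr of compound treatment at 37 C. The detection reagent was incubated for 60 min at room temperature, and compounds were scored as agonists.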

[7] = qHTS assay for small molecule agonists of the antioxidant response element (ARE) signaling pathway measured by Nrf2-dependant transcriptional activity (AID 720636; active = well fitted curve in the direction sought with a large enough effect in the repeat runs; an effect the other way counts as inactive or inconclusive; note: % of control where 0% means no effect)
How it was run: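 Nrf2-dependent transcription read as ONE-Glo luciferase signal from ARE-luc HepG2 reporter cells after 16 hr compound treatment at 37 C, 5% CO2, in assay medium with 1% dialyzed FBS.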

[8] = qHTS assay for small molecule agonists of the antioxidant response element (ARE) signaling pathway measured by Nrf2-dependant transcriptional activity - cell viability counter screen (AID 720653; active = well fitted curve in the direction sought with a large enough effect in the repeat runs; an effect the other way counts as inactive or inconclusive; note: % is set by controls: 0 for no effect and ±100 for the full control effect); settings: ARE-bla HepG2 viability, CellTiter-Glo ATP luminescence, 16 h; max response: stronger effect = lower value
How it was run: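 Cytotoxicity counter screen: intracellular ATP quantified by CellTiter-Glo luminescence in the same ARE-bla HepG2 plates, after 16 h compound exposure and a 2 h beta-lactamase substrate step.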

[9] = qHTS assay for cell viability of HEK293 cells (AID 743288); settings: ATP luminescence (CellTiter-Glo), 18 h; max response: stronger effect = lower value; note: nearly all actives have a fitted effect of over 50% in size; note: potency is the fitted concentration of half-maximal effect
How it was run: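 Viable-cell counts were inferred from luciferase-based ATP content in HEK293 cells seeded at 2,000/well, pre-incubated ≥5 h, then dosed with DMSO-solubilised compounds for 18 h at 37 C.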

[10] = qHTS assay for cell viability of the p53RE-bla HCT-116 cell line (AID 743292); note: nearly all actives have a fitted effect of over 55% in size; note: potency is the fitted concentration of half-maximal effect
How it was run: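 ATP-based luminescent viability (CellTiter-Glo, 30 min RT) after 16 h compound treatment at 37 C of p53RE-bla HCT-116 cells, seeded at 4,000 cells/well and rested 5 h before dosing.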

[11] = biological target: Nuclear receptor subfamily 1 group I member 2 (Rattus norvegicus) (UniProt Q9R1A7); assay: qHTS assay for small molecule activators of the rat pregnane X receptor (rPXR) signaling pathway (AID 651751; call rule not given here; note: 0% is about no effect); settings: rPXR reporter cells, luciferase (One-Glo), 24 h
Chain of Nuclear receptor subfamily 1 group I member 2 (Rattus norvegicus) (Q9R1A7 whole entry, looked up): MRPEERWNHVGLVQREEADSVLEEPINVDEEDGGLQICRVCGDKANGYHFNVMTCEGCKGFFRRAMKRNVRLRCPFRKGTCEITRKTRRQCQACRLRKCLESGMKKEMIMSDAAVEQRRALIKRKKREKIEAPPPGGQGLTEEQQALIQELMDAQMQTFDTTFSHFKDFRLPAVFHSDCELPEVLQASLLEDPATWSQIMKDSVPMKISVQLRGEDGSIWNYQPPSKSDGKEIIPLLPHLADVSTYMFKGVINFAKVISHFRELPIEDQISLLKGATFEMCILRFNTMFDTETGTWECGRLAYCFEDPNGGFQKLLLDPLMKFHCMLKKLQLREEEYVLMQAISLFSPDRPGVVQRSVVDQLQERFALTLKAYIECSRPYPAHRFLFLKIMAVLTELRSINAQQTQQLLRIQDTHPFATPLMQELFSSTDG

[12] = biological target: Peroxisome proliferator-activated receptor gamma (Homo sapiens) (UniProt P37231); assay: qHTS assay for small molecule agonists of peroxisome proliferator-activated receptor gamma signaling (AID 588536; active = well fitted curve in the direction sought with a large enough effect in the signal ratio, with a control signal flat, not every such curve was filed as active; the % refers to the signal ratio;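 note: 0% = DMSO basal wells and 100% = rosiglitazone at 2 µM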)
Chain of Peroxisome proliferator-activated receptor gamma (Homo sapiens) (P37231 whole entry, looked up): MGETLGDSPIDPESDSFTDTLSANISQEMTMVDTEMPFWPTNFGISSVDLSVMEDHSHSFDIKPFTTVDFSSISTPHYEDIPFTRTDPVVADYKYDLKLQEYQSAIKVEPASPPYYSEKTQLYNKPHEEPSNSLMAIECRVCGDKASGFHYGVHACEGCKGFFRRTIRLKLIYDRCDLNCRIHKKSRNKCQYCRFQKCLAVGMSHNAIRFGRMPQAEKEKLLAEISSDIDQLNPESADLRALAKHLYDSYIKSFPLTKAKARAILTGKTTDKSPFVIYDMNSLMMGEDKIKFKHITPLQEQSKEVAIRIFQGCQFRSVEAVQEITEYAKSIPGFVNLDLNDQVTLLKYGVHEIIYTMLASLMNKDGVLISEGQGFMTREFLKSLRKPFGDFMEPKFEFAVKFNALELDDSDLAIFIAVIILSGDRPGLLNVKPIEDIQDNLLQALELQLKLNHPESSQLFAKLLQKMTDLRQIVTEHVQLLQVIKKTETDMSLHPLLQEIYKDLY
How it was run: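 This is an agonist-mode beta-lactamase reporter assay in HEK293 PPAR-gamma-UAS-bla cells with 1% charcoal/dextran FBS. Compound titrations ran 16 h at 37 C before CCF4 detection. EC50 and efficacy are Hill fits scaled to 2 uM rosiglitazone (100%) and DMSO basal.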

[13] = biological target: Peroxisome proliferator-activated receptor gamma (Homo sapiens) (UniProt P37231); assay: qHTS assay for small molecule antagonists of peroxisome proliferator-activated receptor gamma signaling (AID 588537; active = well fitted inhibition curve with a large enough effect in the signal ratio, with a control signal flat, not every such curve was filed as active; the % refers to the signal ratio;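 note: reporter cells co-stimulated with 50 nM rosiglitazone agonist during compound treatment; % of control where 0% means no effect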)
How it was run: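 Antagonist-mode β-lactamase reporter screen run as a titration series. HEK293 PPARγ-UAS-bla cells are stimulated with rosiglitazone (50 nM final) for 16 h, then CCF4 is read at 460/530 nm. Data are scaled between DMSO and rosiglitazone and fitted to the Hill equation.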

[14] = biological target: Vitamin D3 receptor (Homo sapiens) (UniProt P11473); assay: qHTS assay for small molecule antagonists of vitamin D receptor signaling (AID 588541; calls by dose curve;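 note: receptor activated by calcitriol during compound treatment; series mostly up to about 77 µM; % is set by controls: 0 for no effect and ±100 for the full control effect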)
Chain of Vitamin D3 receptor (Homo sapiens) (P11473 whole entry, looked up): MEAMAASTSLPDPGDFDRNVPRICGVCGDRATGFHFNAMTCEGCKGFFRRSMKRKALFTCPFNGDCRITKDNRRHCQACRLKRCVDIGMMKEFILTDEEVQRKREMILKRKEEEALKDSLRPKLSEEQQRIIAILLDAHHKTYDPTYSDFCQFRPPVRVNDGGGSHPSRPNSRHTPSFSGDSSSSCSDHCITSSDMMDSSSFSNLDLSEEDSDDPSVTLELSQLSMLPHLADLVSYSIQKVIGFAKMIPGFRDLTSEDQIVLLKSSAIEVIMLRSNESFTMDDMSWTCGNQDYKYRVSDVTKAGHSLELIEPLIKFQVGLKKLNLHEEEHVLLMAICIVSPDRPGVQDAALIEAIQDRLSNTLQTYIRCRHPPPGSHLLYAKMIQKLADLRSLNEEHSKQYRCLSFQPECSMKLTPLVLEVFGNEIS
How it was run: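 Antagonist-mode beta-lactamase reporter assay: HEK293T VDR-UAS-bla cells were exposed to titrated compound alongside 1-alpha,25-dihydroxyvitamin D3 at 3 nM final for 16 h. Values were normalized to the 50 nM agonist control and DMSO basal, with IC50 and efficacy from Hill equation fits.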

[15] = biological target: Vitamin D3 receptor (Homo sapiens) (UniProt P11473); assay: qHTS assay for small molecule agonists of vitamin D receptor signaling (AID 588543; calls by dose curve;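 note: 0% = DMSO basal and 100% = reference agonist control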)
How it was run: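 Reporter cells (HEK293T, VDR-UAS-bla) were seeded in medium with 2% charcoal-stripped serum and incubated 5 h, then compounds in concentration series were added for 16 h at 37 °C. Stimulation was scaled between DMSO basal and 50 nM 1α,25-dihydroxyvitamin D3.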

[16] = qHTS assay for small molecule agonists of retinoid X receptor alpha signaling (AID 588544; calls by dose curve;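 for activation: 0% = DMSO basal wells and 100% = reference agonist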); settings: HEK293T RXRa-UAS-bla, beta-lactamase reporter, 18 h; 530 nm emission
[17] = biological target: Retinoic acid receptor RXR-alpha (Homo sapiens) (UniProt P19793); assay: as above
Chain of Retinoic acid receptor RXR-alpha (Homo sapiens) (P19793 whole entry, looked up): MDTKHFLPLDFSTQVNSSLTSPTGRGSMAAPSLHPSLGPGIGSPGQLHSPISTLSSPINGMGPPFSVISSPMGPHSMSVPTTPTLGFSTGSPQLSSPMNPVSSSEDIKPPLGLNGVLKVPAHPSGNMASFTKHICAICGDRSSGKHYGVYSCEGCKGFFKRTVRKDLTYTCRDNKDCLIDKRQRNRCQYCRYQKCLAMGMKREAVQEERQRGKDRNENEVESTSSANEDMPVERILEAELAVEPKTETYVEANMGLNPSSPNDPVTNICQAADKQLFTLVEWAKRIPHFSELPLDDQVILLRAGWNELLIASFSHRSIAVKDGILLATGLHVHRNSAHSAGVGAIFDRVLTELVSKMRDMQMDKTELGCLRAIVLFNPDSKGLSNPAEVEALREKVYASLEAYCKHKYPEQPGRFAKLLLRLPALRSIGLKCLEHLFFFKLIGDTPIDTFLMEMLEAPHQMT

[18] = qHTS assay for small molecule antagonists of retinoid X receptor alpha signaling (AID 588546; active = well fitted inhibition curve with a large enough effect in the signal ratio, with a control signal flat, not every such curve was filed as active; the % refers to the signal ratio;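 note: cells stimulated with 9-cis-retinoic acid as agonist; % is set by controls: 0 for no effect and ±100 for the full control effect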); settings: HEK293T RXRa-UAS-bla, beta-lactamase ratio, antagonist mode; measured here: W530 green channel, cytotoxicity proxy
How it was run: (§1)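 Beta-lactamase reporter inhibition, read as CCF4 fluorescence ratio (ex 405, em 460/530 nm) after 2 h at RT. HEK293T UAS-bla cells, 2500/well, were stimulated with 9-cis-RA at 500 or 100 nM final alongside test compound for 18 h at 37 C.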

[19] = biological target: Retinoic acid receptor RXR-alpha (Homo sapiens) (UniProt P19793); assay: as above; settings: HEK293T RXRa-UAS-bla, beta-lactamase ratio, antagonist mode
How it was run: as §1

[20] = biological target: Thyroid hormone receptor beta (Homo sapiens) (UniProt P10828); assay: qHTS assay for small molecule antagonists of thyroid hormone receptor beta signaling (AID 588547; active = well fitted inhibition curve with a large enough effect in the signal ratio, with a control signal flat, not every such curve was filed as active; the % refers to the signal ratio;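 note: cells stimulated with 0.4 nM T3 agonist during compound exposure; series mostly up to about 77 µM; % is set by controls: 0 for no effect and ±100 for the full control effect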); settings: TR-UAS-bla HEK293, beta-lactamase ratio, antagonist mode, 18 h
How it was run: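 Inhibition of T3-driven (0.4nM final) beta-lactamase reporter activity was measured over 0.59 nM to 92 uM compound after 18 h at 37 C. The cells were GripTite HEK293 TR-UAS-bla in charcoal/dextran-stripped serum, with CCF4 ratio read-out and IC50 from Hill fits.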

[21] = biological target: Glucocorticoid receptor (Homo sapiens) (UniProt P04150); assay: qHTS assay for small molecule agonists of glucocorticoid receptor signaling (AID 588532; active = well fitted curve in the direction sought with a large enough effect in the signal ratio, with a control signal flat; the % refers to the signal ratio;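 note: 100% = dexamethasone at 0.1 µM and 0% = DMSO only wells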); settings: HeLa MMTV-bla, beta-lactamase ratio, agonist, 18 h; stronger effect = higher value; percent of dexamethasone control, DMSO zero
Chain of Glucocorticoid receptor (Homo sapiens) (P04150 whole entry, looked up): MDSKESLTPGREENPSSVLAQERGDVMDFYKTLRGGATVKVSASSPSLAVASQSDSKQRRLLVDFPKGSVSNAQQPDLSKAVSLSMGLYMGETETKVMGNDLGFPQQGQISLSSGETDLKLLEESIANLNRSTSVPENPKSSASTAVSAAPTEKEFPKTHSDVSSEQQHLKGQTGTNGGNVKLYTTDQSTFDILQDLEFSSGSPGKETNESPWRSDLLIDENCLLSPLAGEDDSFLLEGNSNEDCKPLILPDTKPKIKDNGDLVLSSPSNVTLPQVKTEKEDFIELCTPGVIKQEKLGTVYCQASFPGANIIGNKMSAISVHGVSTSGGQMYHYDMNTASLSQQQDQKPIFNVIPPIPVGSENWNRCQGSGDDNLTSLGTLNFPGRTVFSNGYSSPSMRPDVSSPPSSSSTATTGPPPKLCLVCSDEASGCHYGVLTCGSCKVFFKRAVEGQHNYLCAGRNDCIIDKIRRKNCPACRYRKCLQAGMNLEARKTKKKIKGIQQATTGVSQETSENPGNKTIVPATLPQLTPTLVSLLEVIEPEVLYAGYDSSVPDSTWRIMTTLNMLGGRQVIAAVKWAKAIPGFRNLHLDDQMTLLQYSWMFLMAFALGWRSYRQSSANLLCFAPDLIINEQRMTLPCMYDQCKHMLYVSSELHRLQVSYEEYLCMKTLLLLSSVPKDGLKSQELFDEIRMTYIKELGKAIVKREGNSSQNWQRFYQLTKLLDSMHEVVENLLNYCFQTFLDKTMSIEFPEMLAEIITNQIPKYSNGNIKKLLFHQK
How it was run: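 Using MMTV-bla HeLa cells in medium with 1% stripped FBS and 25 mM HEPES, compounds were titrated and incubated overnight-length (18 h). Beta-lactamase cleavage of CCF4 was quantified by dual-emission fluorescence.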

[22] = biological target: Glucocorticoid receptor (Homo sapiens) (UniProt P04150); assay: qHTS assay for small molecule antagonists of glucocorticoid receptor signaling (AID 588533; active = well fitted inhibition curve with a large enough effect in the signal ratio, with a control signal flat, not every such curve was filed as active; the % refers to the signal ratio)
How it was run: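 Antagonist-mode qHTS: compound titrations added to GRE-bla HeLa cells, then dexamethasone 2 nM final; 18 h, 37 C. CCF4 FRET fluorescence normalized to dexamethasone and DMSO; IC50 from Hill fit.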

[23] = qHTS assay for small molecule antagonists of peroxisome proliferator-activated receptor delta signaling (AID 588535; active = well fitted inhibition curve with a large enough effect in the signal ratio, with a control signal flat, not every such curve was filed as active; the % refers to the signal ratio;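 for max response: cells co-treated with a PPAR-delta agonist as stimulator during compound exposure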); settings: HEK293T PPARd-UAS-bla, beta-lactamase FRET ratio, 18 h; 460 nm channel
How it was run: (§2)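 Titrations were run on PPAR-delta-UAS-bla HEK293T cells in charcoal/dextran-stripped serum, incubated 18 h at 37 C. CCF4 fluorescence (460/530 nm) after 2 h RT; Hill equation yields IC50 and maximal response.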

[24] = biological target: Peroxisome proliferator-activated receptor delta (Homo sapiens) (UniProt Q03181); assay: as above
Chain of Peroxisome proliferator-activated receptor delta (Homo sapiens) (Q03181 whole entry, looked up): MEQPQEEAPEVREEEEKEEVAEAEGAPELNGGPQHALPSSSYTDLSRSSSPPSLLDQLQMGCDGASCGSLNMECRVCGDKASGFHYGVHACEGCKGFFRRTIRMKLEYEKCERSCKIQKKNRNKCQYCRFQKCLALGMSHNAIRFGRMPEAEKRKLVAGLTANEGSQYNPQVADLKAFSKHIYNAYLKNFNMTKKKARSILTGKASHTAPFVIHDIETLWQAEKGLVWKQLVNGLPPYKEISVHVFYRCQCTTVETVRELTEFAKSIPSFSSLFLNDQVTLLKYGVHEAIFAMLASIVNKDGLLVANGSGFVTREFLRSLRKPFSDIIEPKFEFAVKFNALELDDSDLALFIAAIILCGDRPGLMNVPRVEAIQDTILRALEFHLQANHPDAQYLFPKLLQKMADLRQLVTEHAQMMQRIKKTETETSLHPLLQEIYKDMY
How it was run: as §2

[25] = qHTS assay for small molecule activators of the human pregnane X receptor (PXR) signaling pathway (AID 720659; call rule not given here; note: 0% is about no effect)

c1cc2ccc3ccc4ccc5cccc6c(c1)c2c3c4c56
active: Potency [1] 25.1 µM | Potency [2] 21.7 µM | Potency [3] 35.5 µM | Potency [4] 39.8 µM
inactive: activation [5] 6.27% | max response [6] -2.73% | Potency [7] | max response [8] -17.1% | max response [9] -3.62% | Potency [10] | max response [11] 0.241%

CC1(C)C(=O)N(Br)C(=O)N1Cl
-10%: max response [16]
inactive: outcome [12] | Potency [13] | Potency [14] | outcome [15] | Potency [17] | Potency [1] | max response [19] -6.62% | activity change % (negative = inhibition) [20] -12% | activation [3] 2.83% | activation [4] -2.38% | activation [5] 1.28% | max response [6] -1.51% | Potency [7] | max response [8] -11.1% | max response [9] -4.13% | Potency [10] | max response [11] 1.46%
-9.45%: max response [18]

CC/C(=C(\c1ccc(O)cc1)c1ccc(OCCN(C)C)cc1)c1ccccc1
active: Potency [9] 25.1 µM | Potency [10] 39.8 µM
inactive: activation [21] -2.75% | activation [5] -12.4% | max response [6] -2.87%

Brc1ccc(Oc2ccc(Br)cc2)cc1
inactive: Potency [22] | Potency [24] | Potency [14] | outcome [15] | Potency [1] | max response [19] 3.5% | activity change % (negative = inhibition) [20] 11% | Potency [2] | activation [3] 0.901% | max response [6] 4.27% | Potency [7] | max response [8] -9.27% | max response [9] -10% | Potency [10] | max response [11] -1.1% | outcome [25]
-2.23%: max response [18]
0.317%: max response [23]

CN(C)c1ccc(C(c2ccccc2)c2ccc(N(C)C)cc2)cc1
inactive: outcome [15] | activity change % (negative = inhibition) [20] 13.2% | activation [3] -0.413% | activation [4] 5.79% | activation [5] 1.41% | max response [6] -1.55% | Potency [7] | max response [8] -16.8% | max response [9] -22.1% | Potency [10] | max response [11] 5.9%
